Source: PubChem BioAssay (National Center for Advancing Translational Sciences (NCATS))
Cycloheximide cs: Cycloheximide Counterscreen for Small Molecule Inhibitors of Shiga Toxin; cell reporter, cycloheximide protein synthesis inhibition counterscreen; max response, %; 300,000 compounds, 12% hits; in the data active means max response mostly above about 13%, no sharp cut-off; inactive means mostly below about 14%; further: read at 38.3 µM for the half of the compounds with a filed dose; 0% is about no effect
MARV entry inh: qHTS for inhibitors of binding or entry into cells for Marburg Virus | Marburg virus pseudotyped entry inhibition, cell reporter | Potency, µM (titrated, usually from 37.8 µM), for inactives: top-dose activity change, negative = inhibition, most hits filed as inhibitors | 300,000 compounds, 1.8% hits; calls by dose curve; tested in HEK293 cells; further: potency means the concentration at half of the fitted maximal effect; on the % scale 0 is the no-effect control and ±100 the full control effect
LASV entry inh: qHTS for Inhibitors of binding or entry into cells for Lassa Virus. AID 540256, 2011. Lassa virus pseudotype entry inhibition, cell reporter. Potency, µM (doses to about 37.9 µM), without a hit: top-dose activity change, negative = inhibition, usual class: inhibitors. 300,000 compounds, 1.2% hits; calls by dose curve; tested in HEK293 cells; further: potency means the concentration at half of the fitted maximal effect; on the % scale 0 is the no-effect control and ±100 the full control effect; nearly all actives have a fitted effect of over 50% in size
Pf growth 96h: Primary qHTS for delayed death inhibitors of the malarial parasite plastid, 96 hour incubation | P. falciparum luciferase reporter growth, 96 h | Potency, µM (series often up to 28.7 µM), for inactives: at the top dose activity change, negative = inhibition, usual class: inhibitors | 320,000 compounds, 6.9% hits; further: potency means the concentration at half of the fitted maximal effect; on the % scale 0 is the no-effect control and ±100 the full control effect
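Plates of compound plus infected erythrocytes (2% hematocrit, 0.05% parasitemia final) incubate 96 hours, 37 C, 5% CO2. Detection reagent added; reduced luminescence from the parasites' luciferase reporter flags inhibition.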
Pf growth 48h: Primary qHTS for delayed death inhibitors of the malarial parasite plastid, 48 hour incubation | P. falciparum luciferase growth in erythrocytes, 48 h | 310,000 compounds, 5.9% hits | Potency, µM (top dose mostly 28.7 µM), without a hit: at the highest dose activity change, negative = inhibition, actives largely listed as inhibitors | AID 504832, 2011; further: potency means the concentration at half of the fitted maximal effect; on the % scale 0 is the no-effect control and ±100 the full control effect
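Here the parasites carry a stable luciferase gene and grow inside erythrocytes in Albumax-based RPMI medium with compound for one erythrocytic cycle. Activity is scored as loss of luminescent signal.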
Shiga toxin inh: A qHTS for Small Molecule Inhibitors of Shiga Toxin | inhibition, % at 38.7 µM | Vero cells, Shiga toxin protein synthesis inhibition reporter | AID 2315, 2010 | 290,000 compounds, 9.2% hits; in the data active means inhibition mostly above about 28%, no sharp cut-off; inactive means mostly below about 43%; further: 0% is about no effect
The depositor's hits bear a star; ? = inconclusive; . = no result shown; [ ] = another dose, or the depositor's remark. In the library only some 19% were active in any assay of this set; here they are far more common. Unless noted, the call rests on the fitted dose curve; in most records, active means well fitted inhibition curve with a large enough effect; inconclusive means small, poorly fitted or top-dose-only effect, or another doubt; inactive means no such curve, though single readings can be large or run the other way.

SMILES	Cycloheximide cs	MARV entry inh	LASV entry inh	Pf growth 96h	Pf growth 48h	Shiga toxin inh
Cc1ccc2c(c1)C1C=CCC1C(C(=O)O)N2 (stereo not drawn)	-4.8	-35.3%	3.2%	2.62µM*	?	-13.7
CC1CC(C)CN(CCOCCSc2ccccc2)C1 (stereo not drawn)	0.2	?	9.2µM*	?	?	1.9
Clc1nc2ccccc2cc1/C=N/Nc1nc2ccccc2[nH]1	40.8*	-5.7%	?	?	0.522µM*	21.4
O=C(c1ccc(=O)[nH]n1)N1CCc2ccccc2C1	5.7	.	.	-15.3%	-3.8%	19.9
O=C(Nc1ccc2[nH]c(=O)[nH]c2c1)c1cc(F)c(F)cc1Cl	8.2	-0.5%[46.1 µM]	9.1%	-2.3%	9.9%	24.7
Cc1cccc(NC(=O)C2CCCN(S(=O)(=O)c3cnc[nH]3)C2)c1C (stereo not drawn)	.	1.4%[46.1 µM]	1.6%[46.1 µM]	.	.	.
O=C(NCCc1ccccc1F)c1ccc2c(c1)OCCO2	-12.6	?	0.891µM*	-25.2%	-21.9%	-20.9
NC(=S)N=Nc1c(O)n(CCCl)c2ccc(Br)cc12	-2.7	-21.3%	-14.5%	?	?	-9.1
CC(C)(C)C(=O)Nc1cccc(-c2ncon2)c1	2.2	.	.	37.4%	45.7%	-1.2
COc1ccc(S(=O)(=O)N2CCOC2CNC(=O)C(=O)NCCc2c[nH]c3ccccc23)cc1 (stereo not drawn)	-5.1	-10.3%	?	?	-24.7%	-18.3
C#CC1CCCCC1NC(=O)Nc1cnccc1C(F)(F)F (stereo not drawn)	-1.2	-15.2%	5.4%	0.3%	-12.6%	-5.1
CCc1ccc(NC(=O)CSc2ccnc(=O)[nH]2)cc1	.	.	29.7%[46.1 µM]	.	.	.
CCC1=C(OC(=O)N(CC)CC)N2C(=O)OC(=NCCc3c[nH]c4ccccc34)[C@]2(Cc2ccccc2)[C@H]2C1=CC[C@H]1C(=O)NC(=O)[C@H]12	-1.4	.	.	11.7µM*	?	-3.7
Cc1cc(C)cc(NC(=S)NCc2ccc3[nH]c4c(c3c2)CCCC4)c1	-2.9	?	3.66µM*	?	?	-3.8
COc1ccccc1NC(=O)CNC(=O)CC12CC3CC(CC(C3)C1)C2	.	-12.9%	3.9%	.	.	.
CN(c1ccccc1)S(=O)(=O)c1ccc(NC(=O)c2ccc(-c3ccccc3)cc2)cc1	1.6	-19.8%	-8.3%[14.3 µM]	?	?	-14.9
Cc1ccc(OCC(=O)Nc2ccc(-n3cnnn3)cc2)c(C)c1	.	-11.8%	-13.0%	14.5%	?	.
Cc1ccc(-c2cc(-c3ccccc3)c(C#N)c(Br)n2)cc1	-1.9	?	17.3%	140.6%	17.4%	-3.8
C=CCn1c2ccccc2c(=O)c2cc(C#Cc3ccccn3)ccc21	.	.	.	2.08µM*	?	.
CCC(=NC1CCN(Cc2ccccc2)CC1)c1c(O)[nH]c(=O)[nH]c1=O	5.9	6.4%	-5.7%	5.22µM*	?	-26.5
CC1(C)Cc2c(C#N)c(N3CCN(C(=O)c4ccco4)CC3)nc(Cc3ccccc3)c2CO1	-6.5	?	-29.9%	4.6%[5.75 µM]	1.65µM*	-17.3
COC(=O)N/N=C\c1ccc(OC/C=C/c2ccccc2)cc1	14.7*	.	.	-25.4%	?	14.2
CCc1ccc2c(CN3CCN(Cc4ccccc4)CC3)cc(=O)oc2c1	-2.8	-2.9%[46.1 µM]	0.8%	?	-17.3%	3.8
COc1ccccc1OCCNC(=O)c1ccc(NC(=O)CC2SC(N3CCCC3)=NC2=O)cc1 (stereo not drawn)	.	1.3%	-8.6%	.	.	.
O=C1C2C3CC(C(Br)C3Br)C2C(=O)N1CC1CCCO1 (stereo not drawn)	-2.4	?	21.5%	31.6%	7.5%	-5.7
SMILES	Cycloheximide cs	MARV entry inh	LASV entry inh	Pf growth 96h	Pf growth 48h	Shiga toxin inh
COc1ccccc1CNC(=O)CCCn1c(=O)c2ccccc2n(Cc2ccccc2F)c1=O	.	-0.9%[46.1 µM]	-7.8%[46.1 µM]	.	.	.
Cn1cc(CNCc2cn[nH]c2-c2ccc(F)cc2)c(-c2ccc3c(c2)OCCO3)n1	-3.5	.	.	-4.6%	14.9%	10.5
CCC(C)Sc1ccc([C@H]2N[C@@](Cc3ccccc3)(C(=O)OC)[C@H]3C(=O)N(C)C(=O)[C@@H]23)cc1 (stereo partly drawn)	.	.	.	?	1.04µM*	.
O=C(CCCN1C(=O)CCC1=O)Nc1ccc2c(c1)OCCO2	21.9*	?	13.8%	-0.1%	37.8%	91.7*
CCCc1nc2oc3c(OC)ncnc3c2c2c1COC(C)(C)C2	7.3	-15.5%	-10.9%	6.57µM*	.	-30.5
CCOc1ccc(-n2nnc3c(=O)n(CC(=O)N4CCCc5ccccc54)cnc32)cc1	-1.8	2.5%	15.6%	?	10.3%	-12.0
